The whole screen tested about 340,000 compounds, of which about 1,200 (0.35%) were called active. No stated cut-off is given here; in the data, active means inhibition above about 50% (passing the limit was not always enough); inconclusive means no clear call, values can overlap the other calls; inactive means below about 31%. The list comes from a sample in which actives are over-represented; it also holds similar structures and randomly drawn compounds.
Test: HIV Vif self-association inhibitors, primary screen, imaging, HEK293T, single point (AID 602346)
Conditions: HEK293T cells, Vif self-association by quenched fluorescence, 24 h, at 7.49 µM, hits give high values
For `CC(C)c1cccc(-c2csc(C(O)c3ccccc3)n2)c1` (stereo not drawn), the inhibition was -7.2% (inactive).
For `CC(C)OCCCNc1ncnc2c1[nH]c1ccc(F)cc12`, the inhibition was 65.5% (active).
For `CN(c1ccccc1)S(=O)(=O)c1cc(C(=O)Nc2nc3ccccc3[nH]2)ccc1Cl`, the inhibition was -13.9% (inactive).
For `COc1ccc(-c2cc(NC(C)=O)c3ncc(-c4cc(OC)c(OC)c(OC)c4)n3c2)cn1`, the inhibition was -2.19% (inactive).
In the case of `COc1ccc(NC2CCCN(C(=O)c3ccccc3-c3ncc[nH]3)C2)cc1` (stereo not drawn), the inhibition is reported as 10.8% (inactive).
With `COc1ccccc1C1C2=C(COC2=O)Nc2cc3c(cc21)OCO3` (stereo not drawn) the inhibition was 89.1% (active).
In the case of `COc1ccc(C2CC(c3ccc([N+](=O)[O-])cc3)=NN2C(C)=O)cc1` (stereo not drawn), the inhibition is reported as 1.95% (inactive).
With `COc1cc(OC)cc(C(=O)N[C@H](C(=O)NNC(=O)c2ccc(Br)cc2)C(C)C)c1` the inhibition was 1.45% (inactive).
In the case of `O=C(NCCOc1ccccc1)N1[C@H]2CC[C@@H]1C=C(c1ccc(F)cc1OCc1ccccc1)C2`, the inhibition is reported as -2.23% (inactive).
With `COc1ccc(C(NC(=O)C2CCN(CCCc3ccccc3)CC2)c2cccs2)cc1` (stereo not drawn) the inhibition was 14.2% (inactive).
For `CC(C)(C)NC(=O)COC(=O)c1cc(Br)ccc1Cl`, the inhibition was -3.23% (inactive).
In the case of `C#Cc1ccc(NC(=O)C2(C)CCN2C(=O)Cc2ccc(-c3ccccc3)cc2)cc1` (stereo not drawn), the inhibition is reported as -14.6% (inactive).
For `COc1ccc(C(CNC(=O)COc2ccccc2OC)N2CCCCC2)cc1` (stereo not drawn), the inhibition was -2.23% (inactive).
For `COc1ccc(/C=C/C(=O)c2c(O)cc(OC)cc2OC)cc1`, the inhibition was -16.7% (inactive).
In the case of `COc1ccccc1CNC(=O)c1cc(-c2cc(Cl)ccc2C)n[nH]1`, the inhibition is reported as 20.2% (inactive).
In the case of `COc1cccc(NC(=O)CSc2nnc(Cc3ccc(OC)c(OC)c3)o2)c1`, the inhibition is reported as 60.1% (active).
For `CC(C)=CCc1ccc(O)c(=O)cc1C(C)C`, the inhibition was 114% (active).
In the case of `CC(=O)Nc1cccc(-c2cc(NC(C)=O)c3ncc(-c4ccccc4)n3c2)c1`, the inhibition is reported as 18.3% (inactive).
For `CCc1nc2c(OCc3ccc(C(F)(F)F)cc3)cccn2c1N(C)C(=O)CC(C)C`, the inhibition was -5.03% (inactive).
For `CCC(CO)Oc1cc(NC(=O)c2cccc(F)c2)c2ncn(C(C)C)c2c1` (stereo not drawn), the inhibition was -4.4% (inactive).
In the case of `CC(=O)Nc1cccc(-c2ccnc3c2CC(C)(C(=O)NCc2ccccc2)O3)c1` (stereo not drawn), the inhibition is reported as -11.2% (inactive).
In the case of `COc1ccc(C(=O)NCc2nnc(SCC(=O)Nc3cccc(OC)c3)o2)cc1`, the inhibition is reported as 19% (inactive).
With `COCOCCn1cc(CN2CCS(=O)(=O)N(Cc3ccc(-c4ccccc4)cc3)C(CC(C)C)C2=O)nn1` (stereo not drawn) the inhibition was 15.8% (inactive).
For `O=C1[C@H]2[C@@H](c3ccc(C(F)(F)F)cc3)N[C@]3(CCCN(Cc4ccc(Br)cc4)C3=O)[C@H]2C(=O)N1Cc1ccccc1`, the inhibition was 1.02% (inactive).
In the case of `CC(OC(=O)c1ccc(Cl)cc1O)C(=O)NCCC1=CCCCC1` (stereo not drawn), the inhibition is reported as 11.7% (inactive).
With `CCOCC(=O)Nc1cc(OC)c(Cl)cc1OC` the inhibition was -3.02% (inactive).
With `COc1ccc(C(=O)N[C@H](C(=O)NCc2ccccc2)C(C)C)cc1` the inhibition was 4.63% (inactive).
With `CC(=O)Nc1cc(-c2ccccc2N(C)C)cn2c(-c3ccc(F)c(Cl)c3)cnc12` the inhibition was -4.22% (inactive).

Reference: PubChem BioAssay AID602346 (Broad Institute, 2012)
